GalR3 antagonist – blocks the human galanin receptor 3. 360,000 compounds, 0.44% hits. inhibition, % at 3 µM. AID 651719. HEK293 GalR3-CNG cAMP membrane potential fluorescence; galR3 body fused to GalR1 C-terminus. O60755;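 active means inhibition above the screen-wide average plus 3 SD, cut at about 13% in these data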;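 further: forskolin and galanin both at EC90 stimulate the cells; cAMP rise reported by CNG channel membrane potential dye signal; 0% = forskolin plus galanin with DMSO and 100% = forskolin alone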
Target sequence (O60755 1-299 limits assumed): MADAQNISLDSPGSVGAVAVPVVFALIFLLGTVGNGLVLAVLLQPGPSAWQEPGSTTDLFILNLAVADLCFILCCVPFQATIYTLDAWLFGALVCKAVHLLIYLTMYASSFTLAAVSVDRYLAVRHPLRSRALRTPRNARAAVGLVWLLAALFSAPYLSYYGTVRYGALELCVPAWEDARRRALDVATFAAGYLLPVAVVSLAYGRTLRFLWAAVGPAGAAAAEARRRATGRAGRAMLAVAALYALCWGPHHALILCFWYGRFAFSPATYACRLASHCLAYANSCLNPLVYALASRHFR
NCOA1 inh – human NCOA1 inhibition | 360,000 compounds, 0.12% hits | HEK293 GAL4-SRC1 luciferase reporter, luminescence | inhibition, % at 3.6 µM | Q15788;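 active means inhibition above the campaign mean plus 3 SD, with each screening campaign given its own cutoff, cut at about 60% in these data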;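 further: 0% = DMSO treated cells and 100% = gossypol at 36 µM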
COUP-TFII inh – blocks human COUP-TFII nuclear receptor; inhibition, % at 8.6 µM; P24468; HEK293T NGFI-A luciferase reporter, luminescence; 370,000 compounds, 0.7% hits;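 active means inhibition above a per-plate cutoff, mean inhibition of test wells between control levels plus 3 SD, cut at about 38% in these data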;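 further: cells cotransfected with COUP-TFII expression vector driving the NGFI-A reporter; 0% = median of COUP-TF2 test wells and 100% = reporter-only cells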
Target sequence (P24468 whole entry, looked up): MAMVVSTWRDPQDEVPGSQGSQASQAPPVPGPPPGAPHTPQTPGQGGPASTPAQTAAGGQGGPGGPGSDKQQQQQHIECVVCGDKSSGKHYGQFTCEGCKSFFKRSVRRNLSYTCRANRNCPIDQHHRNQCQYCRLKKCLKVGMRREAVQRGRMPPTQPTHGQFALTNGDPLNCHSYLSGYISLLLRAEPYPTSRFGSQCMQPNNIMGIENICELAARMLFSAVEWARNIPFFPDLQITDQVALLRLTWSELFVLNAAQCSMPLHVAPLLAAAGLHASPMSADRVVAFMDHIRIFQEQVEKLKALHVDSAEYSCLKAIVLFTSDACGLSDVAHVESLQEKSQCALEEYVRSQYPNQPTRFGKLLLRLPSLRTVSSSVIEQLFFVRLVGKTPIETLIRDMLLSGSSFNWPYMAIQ
SRC3 inh – inhibitors of human steroid receptor coactivator 3 (SRC3); Q9Y6Q9; inhibition, % at 3.6 µM; HEK293 GAL4-SRC3 luciferase reporter, luminescence; AID 588352; 360,000 compounds, 0.17% hits;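 active means inhibition above a per-campaign cutoff, the mean of all compounds plus 3 SD, cut at about 60% in these data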;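 further: 0% = DMSO-treated cells and 100% = gossypol-treated cells at 36 µM; higher means less SRC3-driven luciferase light from the GAL4 reporter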
LRH-1 inv ag – NR5A2 inverse agonism in reporter assay | O00482 | HEK293T StAR-luciferase reporter, LRH-1 transfected, 24 h | inhibition, % at 3.6 µM | 360,000 compounds, 0.13% hits;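 active means inhibition above the mean inhibition of all tested compounds plus 3 SD, cut at about 73% in these data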;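 further: 0% = DMSO wells and 100% = reporter-only cells lacking LRH-1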
NCOA2 inhibitor – human SRC2 (NCOA2) inhibition; Q15596; HEK293 GAL4-SRC2 luciferase reporter, luminescence; inhibition, % at 9 µM; 370,000 compounds, 0.17% hits;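 active means inhibition above the mean inhibition of all tested compounds plus 3 SD, set per campaign, cut at about 52% in these data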;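 further: 0% = DMSO treated cells and 100% = cells given Gossypol at 36 µM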
Gal4-VP16 ctr – VP16 inhibition counter-screen for COUP-TFII; shares compounds with COUP-TFII inh; HEK293 Gal4-VP16 luciferase reporter, luminescence; inhibition, % at 8.5 µM; 2,500 compounds, 25% hits; AID 687007; in the data active means inhibition above about 13%
NR2F2 inh conf – confirmation of human COUP-TFII (NR2F2) inhibitors; AID 687008; inhibition, % at 8.5 µM; 2,500 compounds, 45% hits; HEK293 NGFI-A luciferase reporter, luminescence; shares compounds with COUP-TFII inh;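 active means mean inhibition over three repeats above a set limit taken from the earlier primary screen, cut at about 38% in these data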;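 further: 100% = cells given the luciferase reporter alone without the COUP-TF2 vector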
* marks the source's active call; other numbers are inactive results. Only some compounds are listed: those with a hit (about 1.1% of all), similar ones and a draw of the others.

How did CC1(C(=O)Nc2ccc3c(c2)OCO3)CCN1C(=O)Cc1ccc(-c2ccccc2)cc1 (configuration not stated) do in these assays?
GalR3 antagonist: -9.1; NCOA1 inh: 14.7; COUP-TFII inh: 42.5*; SRC3 inh: -3.0; LRH-1 inv ag: 30.3; NCOA2 inhibitor: 7.6; Gal4-VP16 ctr: 0.1; NR2F2 inh conf: 33.4

What do the screens show for `CN=c1scc(-c2ccccc2F)n1/N=C/c1ccc[nH]1`?
GalR3 antagonist: -4.2; NCOA1 inh: 92.3*; COUP-TFII inh: 106.5*; SRC3 inh: 91.7*; LRH-1 inv ag: 90.7*; NCOA2 inhibitor: 90.6*; Gal4-VP16 ctr: 86.0*; NR2F2 inh conf: 107.0*

Results for CCC(=O)N1CCN(c2ccc(NC(=O)c3cc4ccccc4o3)cc2Cl)CC1 ?
GalR3 antagonist: -3.0; NCOA1 inh: 21.7; COUP-TFII inh: 44.1*; SRC3 inh: 24.6; LRH-1 inv ag: 9.9; NCOA2 inhibitor: 24.8; Gal4-VP16 ctr: -16.0; NR2F2 inh conf: 35.9

What do the screens show for `COc1ccc(N2CCN(C(=O)CCCCCn3c(=S)[nH]c4ccc(N5CCOCC5)cc4c3=O)CC2)cc1`?
GalR3 antagonist: -3.7; NCOA1 inh: -3.4; COUP-TFII inh: 42.2*; SRC3 inh: 9.3; LRH-1 inv ag: 3.0; NCOA2 inhibitor: 37.1; Gal4-VP16 ctr: 6.0; NR2F2 inh conf: 22.8

How did Cc1cc(NC2CCCC2)n2nc(C)c(-c3ccccc3)c2n1 do in these assays?
GalR3 antagonist: -1.5; NCOA1 inh: -43.0; COUP-TFII inh: 14.7; SRC3 inh: -14.6; LRH-1 inv ag: 16.9; NCOA2 inhibitor: -19.5

How did Cc1c(CCC(=O)N[C@@H](CC(C)C)C(=O)O)c(=O)oc2cc3oc4c(c3cc12)CCCC4 do in these assays?
GalR3 antagonist: -11.8; NCOA1 inh: 6.0; COUP-TFII inh: 45.9*; SRC3 inh: 8.4; LRH-1 inv ag: 6.2; NCOA2 inhibitor: 44.6; Gal4-VP16 ctr: 21.3*; NR2F2 inh conf: 25.6

How did Cc1ccc(-c2nc(CS(=O)CC(=O)NCCCN3CCN(Cc4ccccc4)CC3)c(C)o2)cc1 (configuration not stated) do in these assays?
GalR3 antagonist: -11.3; NCOA1 inh: 8.5; COUP-TFII inh: 41.1*; SRC3 inh: 46.6; LRH-1 inv ag: 18.6; NCOA2 inhibitor: -16.1; Gal4-VP16 ctr: -6.1; NR2F2 inh conf: 20.9

What do the screens show for `O=C1CSc2ccc(C(=O)Nc3cccc(S(=O)(=O)Nc4ccc(Br)cc4)c3)cc2N1`?
GalR3 antagonist: -2.6; NCOA1 inh: -25.2; COUP-TFII inh: 74.5*; SRC3 inh: 16.9; LRH-1 inv ag: -3.2; NCOA2 inhibitor: 37.4; Gal4-VP16 ctr: 0.2; NR2F2 inh conf: 32.4

How did CCN(CC)C(=O)CC[C@@H]1CC[C@]2(CCCN(Cc3ccncc3)C2)O1 do in these assays?
COUP-TFII inh: -15.1; NCOA2 inhibitor: 21.9

What do the screens show for `c1ccc(CCNc2ncnc3sccc23)nc1`?
GalR3 antagonist: -2.2; NCOA1 inh: -1.6; COUP-TFII inh: 9.8; SRC3 inh: -25.2; LRH-1 inv ag: -43.5; NCOA2 inhibitor: -20.8

What do the screens show for `COc1ccc(CNc2ncnc3c2[nH]c2ccccc23)cc1`?
GalR3 antagonist: -8.1; NCOA1 inh: 5.4; COUP-TFII inh: 45.1*; SRC3 inh: 15.2; LRH-1 inv ag: 7.9; NCOA2 inhibitor: 2.3; Gal4-VP16 ctr: -0.4; NR2F2 inh conf: 35.1

How did c1ccn2cc(-c3ccc4c(c3)OCCO4)nc2c1 do in these assays?
GalR3 antagonist: -2.6; NCOA1 inh: -65.5; COUP-TFII inh: 6.3; SRC3 inh: -48.9; LRH-1 inv ag: -73.7; NCOA2 inhibitor: 0.2

Results for CC(=O)c1cn(CCOc2ccccc2C)c2ccccc12 ?
GalR3 antagonist: 4.0; NCOA1 inh: 18.8; COUP-TFII inh: 60.9*; SRC3 inh: 28.4; LRH-1 inv ag: 25.1; NCOA2 inhibitor: 19.5; Gal4-VP16 ctr: 0.0; NR2F2 inh conf: 53.8*

What do the screens show for `COc1ccc(NC(=O)c2ccccc2-c2ccccc2C(=O)O)cc1`?
GalR3 antagonist: -7.2; NCOA1 inh: -14.3; COUP-TFII inh: -6.0; SRC3 inh: 9.1; LRH-1 inv ag: 9.6; NCOA2 inhibitor: 12.9

Results for S=C(Nc1ccccc1)Nc1ccc(OCc2ccc(Cl)cc2Cl)cc1 ?
GalR3 antagonist: -0.4; NCOA1 inh: 54.6; COUP-TFII inh: 75.7*; SRC3 inh: 59.9; LRH-1 inv ag: 49.8; NCOA2 inhibitor: 81.7*; Gal4-VP16 ctr: 69.7*; NR2F2 inh conf: 70.5*

How did Cc1ccc(S(=O)(=O)NCc2ccc(C(=O)N3CCN(c4ccc([N+](=O)[O-])cc4)CC3)cc2)cc1 do in these assays?
GalR3 antagonist: -1.2; NCOA1 inh: 17.0; COUP-TFII inh: 54.7*; SRC3 inh: 44.1; LRH-1 inv ag: 32.3; NCOA2 inhibitor: 9.2; Gal4-VP16 ctr: 6.8; NR2F2 inh conf: 66.1*

How did CN1CCN(c2ccc(-c3ccc4ccccc4n3)cc2)CC1 do in these assays?
GalR3 antagonist: -8.4; NCOA1 inh: 79.3*; COUP-TFII inh: 89.5*; SRC3 inh: 79.5*; LRH-1 inv ag: 73.7*; NCOA2 inhibitor: 75.6*; Gal4-VP16 ctr: 52.0*; NR2F2 inh conf: 90.5*

What do the screens show for `CC1CCC2(CC1)CCC2NCc1ccc(Br)cc1` (configuration not stated)?
COUP-TFII inh: 6.5

What do the screens show for `Cc1cc(C)c(C#N)c(SCc2nnc(-c3ccccc3[N+](=O)[O-])o2)n1`?
GalR3 antagonist: 8.8; NCOA1 inh: -92.7; COUP-TFII inh: -46.9; SRC3 inh: -68.2; LRH-1 inv ag: -163.0; NCOA2 inhibitor: -47.0

What do the screens show for `O=C(O)CCC(NC(=O)c1ccc(Cl)cc1)C(=O)O` (configuration not stated)?
GalR3 antagonist: -3.5; NCOA1 inh: -26.2; COUP-TFII inh: 4.7; SRC3 inh: 9.9; LRH-1 inv ag: 9.0; NCOA2 inhibitor: -44.4

How did Cc1ccc2nc(-c3ccc4c(c3)OCCO4)cn2c1 do in these assays?
GalR3 antagonist: -4.8; NCOA1 inh: 36.8; COUP-TFII inh: 77.2*; SRC3 inh: 39.2; LRH-1 inv ag: 9.8; NCOA2 inhibitor: 70.3*; Gal4-VP16 ctr: 53.9*; NR2F2 inh conf: 71.2*

Results for CN(C)c1cccc(-c2cnc(N3CCC(C(N)=O)CC3)nc2)c1 ?
COUP-TFII inh: -3.3

How did CCN(CC)c1ccc(C=NNC(=O)Cc2cc(=O)[nH][nH]2)c(O)c1 do in these assays?
COUP-TFII inh: -13.8; NCOA2 inhibitor: 16.1

What do the screens show for `NS(=O)(=O)c1ccc(Sc2ccccn2)c([N+](=O)[O-])c1`?
GalR3 antagonist: -2.6; NCOA1 inh: 12.7; COUP-TFII inh: -9.3; SRC3 inh: -12.8; LRH-1 inv ag: 16.8; NCOA2 inhibitor: 1.5
